Measurements: PubChem BioAssay AID777 (Sanford-Burnham Center for Chemical Genomics, 2007)
Screen size: about 96,000 compounds; about 19,000 (20%) were called active. The list is a sample of the results. Values without a mark were called inactive.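 The calls were made as follows: active = blocking of liver enzyme CYP2C9 beyond about 50% at 5 µM (limit read from the data); inactive = the rest.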

The molecules below were run against Cytochrome P450 2C9 (Homo sapiens) (UniProt P11712) (assay: blockers of cytochrome P450 2C9 activity – biochemical, luminescence, ADME assay, primary screen (AID 777)). Conditions: CYP2C9 Supersomes, luciferin-H conversion, at 5 µM, active compounds read high.
Chain of Cytochrome P450 2C9 (Homo sapiens) (P11712 whole entry, looked up): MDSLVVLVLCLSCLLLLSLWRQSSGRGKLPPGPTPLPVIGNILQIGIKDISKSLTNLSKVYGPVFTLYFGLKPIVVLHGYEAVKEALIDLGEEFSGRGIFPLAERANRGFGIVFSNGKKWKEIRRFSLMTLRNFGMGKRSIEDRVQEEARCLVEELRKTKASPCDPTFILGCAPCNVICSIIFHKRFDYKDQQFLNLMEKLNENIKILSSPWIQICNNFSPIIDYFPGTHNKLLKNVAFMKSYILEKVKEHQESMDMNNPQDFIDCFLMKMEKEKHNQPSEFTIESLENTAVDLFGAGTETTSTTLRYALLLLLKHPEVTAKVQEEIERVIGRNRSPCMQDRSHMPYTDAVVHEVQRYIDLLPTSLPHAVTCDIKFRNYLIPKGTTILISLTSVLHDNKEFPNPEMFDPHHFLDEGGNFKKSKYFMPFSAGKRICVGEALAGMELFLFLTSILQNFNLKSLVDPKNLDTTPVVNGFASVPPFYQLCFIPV

Row | SMILES | inhibition
1 | Cc1ccc(F)cc1NC(=O)c1ccc2c(c1)OCO2 | 5.7%
2 | COC(=O)c1ccccc1NC(=O)CN(Cc1ccccc1)S(C)(=O)=O | 27.6%
3 | COCCN(CC(=O)Nc1ccccc1C)S(=O)(=O)c1ccc(S(=O)(=O)N2CCCC2)cc1 | 16.5%
4 | Cc1nc(N2CCOCC2)nc2c1CCCC2 | -1.5%
5 | COCCn1c(C)cc(C(=O)CSc2ncnc3sc4c(c23)CCC4)c1C | -41.7%
6 | COc1cc(OC)cc(-c2cc3nc(C4CCN(C(=O)OC(C)(C)C)CC4)cc(=O)n3[nH]2)c1 | -10.3%
7 | COC(=O)[C@H](C(C)C)n1c(C)c(C(C)=O)c(C(C)=O)c1C | 7%
8 | N#Cc1ccc(-c2ccc(Cl)cc2)nc1Oc1ccc(F)cc1 | 6.8%
9 | CCCCC(=O)N(c1ccc(OC)cc1)C1C=CS(=O)(=O)C1 (stereo not drawn) | 25.7%
10 | Cc1nn(-c2ccccc2)c2sc(C(=O)N(Cc3ccco3)C(C)C(=O)NC(C)(C)C)cc12 (stereo not drawn) | 65.2% (active)
11 | COC(=O)C1=C(C)N(C)C(C)=C(C(=O)OC)C1c1cccc(Br)c1 | 93.8% (active)
12 | CCCCn1c(CN2CCN(CCO)CC2)nc2ccccc21 | 1.5%
13 | COc1ccc(CCn2c(NCCCN3CCOCC3)nc3c2c(=O)[nH]c(=O)n3C)cc1 | 16.8%
14 | CCCC1C(c2ccccc2)C(C#N)(C#N)C2(C#N)CC1(N)NC2=O (stereo not drawn) | 4.8%
15 | C=CCN1C(=O)C(Cc2cccc(Cl)c2)S/C1=N/N=C/c1ccco1 (stereo not drawn) | -2.7%
16 | Cc1cc(NC(=O)c2cnn3cccnc23)n(-c2ccccc2)n1 | 32%
17 | CC(=O)c1cn(CCCCCCCCCCn2cc(C(C)=O)c(=O)[nH]c2=O)c(=O)[nH]c1=O | 3.4%
18 | COc1cccc(Oc2ccc(N)cc2)c1 | 4.7%
19 | COc1cccc(N(CC(=O)N2CCc3ccccc3C2)S(C)(=O)=O)c1 | 14.5%
20 | O/N=C1\CC2(Cc3nonc31)OCCO2 | 4%
21 | Cc1cc(N2CCN(Cc3ccc4c(c3)OCO4)CC2)n2ncnc2n1 | -3.2%
22 | O=C(CSCc1ccc([N+](=O)[O-])cc1)Nc1cccc(C(=O)Nc2ccccc2C(=O)O)c1 | 93.9% (active)
23 | CCCCC(=O)N1CC2(C)CN(C(=O)CCCC)CC(C)(C1)C2=O | -4%
24 | COC(=O)c1sccc1NC(=O)c1csc2c1CCCC2 | 13.7%

Row | SMILES | inhibition
25 | COc1ccc(-c2nnc(SCC(=O)c3cccs3)o2)c(OC)c1 | 16.1%
26 | CC(C(=O)Nc1ccc(F)c(F)c1F)N1CCCCCC1 (stereo not drawn) | 13.7%
27 | O=C(NCCCCc1ccccc1)C1CC(c2ccc([N+](=O)[O-])cc2)=NO1 (stereo not drawn) | 14.2%
28 | COc1ccc(-c2noc(-c3ccc(C)cc3)n2)cc1 | -13.8%
29 | Cc1c(C(=O)OCC(=O)N(CCC#N)c2ccccc2)oc2c1ccc1ccccc12 | -74.8%
30 | O=C(COC(=O)c1n[nH]c2ccccc12)NCc1ccccc1 | 41.3%
31 | COc1ccc(NC(=S)N2N=CCC2c2ccccc2)cc1 (stereo not drawn) | 10.8%
32 | Cn1c2c(c(=O)n(C)c1=O)[C@@H]1c3c(ccc4ccccc34)OC[C@@H]1CO2 | 18.4%
33 | O=C1CSC(c2cccc(F)c2)N1c1ccc(O)cc1 (stereo not drawn) | 32.7%
34 | Nc1ccc(Oc2ccc(Cl)cc2)cc1 | 22.5%
35 | CS(=O)(=O)N(CC(=O)Nc1ccc(Cl)c(Cl)c1)C1CCCCC1 | 59.4% (active)
36 | CCOc1ccc2nc(N3CCCN(C(=O)Nc4ccccc4C)CC3)c(C#N)cc2c1 | 98.1% (active)
37 | CCOC(=O)c1cccc(NC(=O)CCn2nnc3ccccc32)c1 | 53.3% (active)
38 | COc1ccc(C2CC(=O)Nc3sc(=N)c4c(N)c(C#N)c(N)nc4c32)cc1OC (stereo not drawn) | 41.6%
39 | Cn1nnnc1SCC(=O)N1CCN(Cc2ccccc2)CC1 | 1.6%
40 | O=C(Nc1nnc(CCc2ccccc2)s1)C1CCCO1 (stereo not drawn) | 16.3%
41 | CS(=O)(=O)Nc1cccc(C2=NN(S(=O)(=O)c3ccccc3)C(c3cccs3)C2)c1 (stereo not drawn) | 89.1% (active)
42 | CCC(C)(C(=O)NC1CCCCC1)N(C)C(=O)c1ccc2c(c1)OCO2 (stereo not drawn) | -1.7%
43 | CC1=NCCN1S(=O)(=O)c1ccc(Br)c(C)c1 | -80.5%
44 | O=C1CC(NNc2ccccc2)C(=O)N1c1cccc(Cl)c1 (stereo not drawn) | 0.1%
45 | Cc1nn(C)cc1/C=N/NC(=O)c1sc2ccccc2c1Cl | 23.6%
46 | CCOC(=O)CCc1c(C)c(C#N)c2[nH]c3ccccc3n2c1=O | 64.1% (active)
47 | CCCCN(C)C(=O)c1ccc2c(c1)N(CC)C(=O)c1ccccc1S2(=O)=O | 72.4% (active)
48 | CC(=O)Nc1ccc(S(=O)(=O)NCCc2ccccc2)cc1 | 49.5%

Row | SMILES | inhibition
49 | COc1ccc2oc(=O)c(C(=O)O)cc2c1 | -6.4%
50 | CCc1nc(N2CCN(c3nc(C)cc(C)n3)CC2)c2oc3ccccc3c2n1 | 11.3%
51 | Cc1cc(N/C=C\C(=O)c2ccc(Cl)c(Cl)c2)no1 | 7.8%
52 | Cc1ccc(S(=O)(=O)NCc2csc(C)n2)c(C)c1 | 9.2%
53 | O=C(NCc1ccco1)C1(c2ccc(Cl)cc2)CCCC1 | 58.8% (active)
54 | COc1cccc(NC(=O)CN(C)S(=O)(=O)c2ccc(C)cc2)c1 | 19%
55 | CC(C)(C)c1cc(CN2CCN(CCC#N)CC2)cc(C(C)(C)C)c1O | 4.9%
56 | NC(=O)COc1ccc(/C=N/NC(=O)C2CCCN2S(=O)(=O)c2ccc(Cl)cc2)cc1 (stereo not drawn) | 67.3% (active)
57 | CSc1nnc(CNC(=O)c2ccccc2)n1-c1ccc(F)cc1 | -3.4%
58 | O=C(COc1ccc(F)cc1)N(CC1=CCS(=O)(=O)C1)c1ccccc1 | -18.6%
59 | CCCNC(=O)c1c(N)n(-c2ccc(S(N)(=O)=O)cc2)c2nc3ccccc3nc12 | -2.9%
60 | CCc1c(C)nc2cc(-c3cccs3)[nH]n2c1=O | 30.3%
61 | N#Cc1c(NC(=O)CSc2nc3ccccc3c(=O)n2Cc2ccco2)sc2c1CCCC2 | 3.9%
62 | COCCNC(=O)COc1ccccc1C | 4.4%
63 | COc1ccc(C)cc1S(=O)(=O)NCCc1ccccc1 | 75.9% (active)
64 | CCOC(=O)CC1=CC(=O)Nc2ccccc2N1 | 7.1%
65 | O=C(C1CCN(S(=O)(=O)c2cnc[nH]2)CC1)N1CCN(Cc2ccc3c(c2)OCO3)CC1 | 9.3%
66 | Cc1ccc(NC(=O)CCN2CCc3ccccc3C2)cc1 | 11.4%
67 | Cc1cc(-c2ccccc2)nc(N2CCC(C(=O)NC34CC5CC(CC(C5)C3)C4)CC2)n1 | 11.4%
68 | Cc1cc2c(c(=O)n1C)C(C(C)C)C(C#N)=C(N)O2 (stereo not drawn) | 9.3%
69 | CCCn1c(O)c(CN2CCCC(C)C2)c(C)c(C#N)c1=O (stereo not drawn) | 5.2%
70 | CC(=O)N1CC2(C)CN(C(C)=O)CC(C)(C1)C2=O | -0.1%
71 | CC(C)Oc1ccc(C(=O)NC(C)(C)CO)cc1 | 15%
72 | Cc1ccc(-c2noc(CC(c3ccccc3)c3ccccc3)n2)cc1 | 55.2% (active)

Row | SMILES | inhibition
73 | C=CCN(C(=O)Nc1ccc2oc(C)nc2c1)c1ccccc1 | 22.8%
74 | Cn1c(=O)c2c(nc(OCc3cccnc3)n2Cc2ccccc2)n(C)c1=O | 52.4% (active)
75 | O=C1CCCc2c1[nH]c1ccc(Br)cc21 | 19.2%
76 | CCOC(=O)C1=C(C)NC(=O)N(C(C)=O)C1c1ccc(Cl)cc1 (stereo not drawn) | 74.3% (active)
77 | c1ccc2cc(OCCN3CCCC3)ccc2c1 | 2.2%
78 | Cc1cc(C(F)(F)F)c(C#N)c(SCC(=O)NC2CC2)n1 | 17.2%
79 | C=C(C)CSc1nnc(-c2ccc(C)cc2)n1N | 1.1%
80 | CC(C)c1cc(C(=O)O)on1 | -15.7%
81 | CCOC(=O)CC1C(=O)NCCN1C(=O)COc1ccc(Br)cc1C (stereo not drawn) | -12%
82 | O=c1[nH]c(CCl)nc2cc(-c3ccc(Cl)cc3)sc12 | 17.9%
83 | CC(C)C(=O)Nc1cccc(NC(=S)NC(=O)C(c2ccccc2)c2ccccc2)c1 | 98.8% (active)
84 | CCOc1ccc(S(=O)(=O)N(CC(=O)O)c2ccccc2)cc1 | 17.7%
85 | O=C(CCS(=O)(=O)c1cccc2nonc12)NCCc1ccccc1Cl | 37.9%
86 | COc1ccc(Cn2c(C)c(C)c(C#N)c2NC(=O)Nc2ccc(F)cc2)cc1 | 13.6%
87 | O=C(CN1C(=O)c2ccccc2S1(=O)=O)N1CCc2ccccc21 | -5.2%
88 | CC(C)Oc1ccc(C2NC(=O)NC2=O)cc1 (stereo not drawn) | -28.2%
89 | COc1ccc(C)cc1S(=O)(=O)NC1CCCCC1 | 22.8%
90 | COc1ccc(CC(=O)Nc2nc3n(n2)C(c2ccccc2)CC(=O)N3)cc1OC (stereo not drawn) | -5.5%
91 | CCN(CC)S(=O)(=O)c1cccc(C(=O)Nc2ccccc2)c1 | 38.7%
92 | COCc1nc2ccccc2n1Cc1ccccc1Br | 14.7%
93 | CCN(CC(=O)NCc1cccs1)c1nnnn1-c1ccccc1 | -1.7%
